Measured values published in PubChem BioAssay AID2451 (National Center for Advancing Translational Sciences (NCATS), 2010).
Out of some 290,000 compounds screened, about 2,100 (0.72%) were called active. A call without a number means that no potency is given here. About 4% were inconclusive and are not listed. This is one part of a sample in which actives are shown more often than they occur. Values without a mark were called inactive. The call rests on the fitted dose curve; in most records, active means well fitted inhibition curve with a large enough effect; inconclusive means small, poorly fitted or top-dose-only effect, or effect the other way; inactive means flat fitted curve, though single readings scatter.

These compounds were tested against Fructose-bisphosphate aldolase (Giardia intestinalis (strain ATCC 50803 / WB clone C6)) (UniProt A8B2U2) (assay: qHTS Assay for Inhibitors of Fructose-1,6-bisphosphate Aldolase from Giardia Lamblia). Details: purified Giardia FBPA; series mostly up to 59.6 µM.
Sequence of Fructose-bisphosphate aldolase (Giardia intestinalis (strain ATCC 50803 / WB clone C6)) (A8B2U2 whole entry, looked up): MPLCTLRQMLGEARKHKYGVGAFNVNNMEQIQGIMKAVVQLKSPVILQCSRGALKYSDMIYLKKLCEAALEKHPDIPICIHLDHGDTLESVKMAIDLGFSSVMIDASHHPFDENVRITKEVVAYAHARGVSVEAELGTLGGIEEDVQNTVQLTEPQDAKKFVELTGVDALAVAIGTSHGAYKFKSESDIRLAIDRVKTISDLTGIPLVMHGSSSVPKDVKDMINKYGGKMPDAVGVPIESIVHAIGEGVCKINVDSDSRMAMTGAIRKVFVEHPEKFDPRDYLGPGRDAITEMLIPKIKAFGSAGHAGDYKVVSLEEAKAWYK
Text: Assay Provider: Osnat Herzberg, University of Maryland
The objective of this project is to obtain compounds that inhibit Giardia lamblia growth. G. lamblia is a human pathogen which afflicts impoverished nations; it is the most common cause of outbreaks of diarrhea in the United States. During the course of our study of potential drug targets in Giardia, we have identified the Class II (Zn2+ functions in electrophilic catalysis) fructose-1,6-bisphosphate aldolase (FBPA) as an excellent candidate for drug targeting. FBPA is a key glycolytic pathway enzyme, essential for G. lamblia survival. The human FBPA belongs to the Class I aldolases, which have a different substrate binding site structure and a radically different catalytic mechanism (employing a lysine-Schiff base intermediate). Therefore, affinity-based or mechanism-based inhibitors of the Giardia FBPA are expected not to interfere with the catalytic function of the human FBPA.
A glyceraldehyde-3-phosphate dehydrogenase/triose phosphate isomerase/NAD/arsenate coupled assay was adapted to the 1536-well HTP format for use in the primary screen. This was done by coupling it to a diaphorase/resazurin/resorufin reaction that can be monitored by fluorescence (excitation, 544 nm; emission, 590 nm). Compounds identified in this screen will be further evaluated by coupling the glycerol-3-phosphate/triose phosphate isomerase/NADH assay to a phenazine methosulfate/tetranitroblue tetrazolium color reaction. False positives due to the dehydrogenases and diaphorase inhibition will be eliminated, and selectivity assay will triage inhibitors of mammalian triose phosphate isomerase and the Class I FBPA. G. lamblia FBPA inhibitors identified by the in vitro analyses will be examined for growth inhibition of Giardia trophozoites, and for cytotoxicity in human cells.
Step,Parameter,Value,Description
1,Enzyme reagent,2 uL,40 nM FBPA
2,Compound,23 nL,3.68 nM-57.5 uM final concentration
3,Time,10 min,RT Incubation
4,Substrate/detection Reagent,2 uL,Substrate + enzyme coupling system + AmpLite Red kit
5,Time,20 min,RT Incubation
6,Detector,525 nm/598 nm (Fluorescence),ViewLux Fluorescence Read (Read 1)
1,Medium-binding black solid-bottom Kalypsys plates. FRD or Kalypsys dispenser, 2 uL of FBPA enzyme. Bottle kept at 4C.
2,Compound Library (10 mM ,1:5 dilution). Pin-transferred for a [final] range of 3.68 nM-57.5 uM.
4,FRD or Kalypsys dispenser, 2 uL of reaction mixture. Bottle kept at 4C and covered in foil to protect from light.
6,ViewLux Protocol 1194; Excitation filter wheel A (525/20 Pol; BODIPY TMR FP), Emission filter wheel B (598/25 S; BODIPY TMR FP S).
Keywords: Fructose-bisphosphate aldolase, FBPA , Giardia lamblia , Giardia, HTS, Inhibitors
Further: nearly all actives have a fitted effect of over 55% in size.
Potency means the concentration at half of the fitted maximal effect.

Row | SMILES | Potency
1 | Cc1c(C)c(C)c2[nH]c(=S)[nH]c2c1C | inactive
2 | Cc1ccccc1NC(=O)C1CCN(C(=O)NC2CCCCC2)CC1 | inactive
3 | CCOC(=O)C1(Cc2cccc(OC)c2)CCCN(C(=O)CCSC)C1 (centres undefined) | inactive
4 | COC(=O)c1cc(S(=O)(=O)N2CCN(c3cc(C)ccc3C)CC2)c[nH]1 | inactive
5 | CCNC(=O)N1CCCC(C(=O)c2ccc(-c3ccccc3)cc2)C1 (centres undefined) | inactive
6 | CCS(=O)(=O)Nc1ccc(C(=O)NCCSc2ccccc2)cc1 | inactive
7 | CCN(CC)Cc1c(C(=O)N/N=C/c2cccc(OCc3ccc(F)cc3)c2)nnn1-c1nonc1N | inactive
8 | Cc1cccc(NC(=O)CSc2nc3[nH]ncc3c(=O)[nH]2)c1 | inactive
9 | Cc1cc(C)n(-c2ccc(Cl)c(C(=O)O)n2)n1 | 15.8 µM (active)
10 | O=C(/C=C/c1ccco1)NC(=S)Nc1ccccc1Br | inactive
11 | S=C(c1ccccc1)N1CCCC1 | inactive
12 | Cc1ccc(OCC(=O)Nc2ccc3oc(=O)ccc3c2)cc1C | inactive
13 | Cc1ccc(C(=O)Nc2nnc(C3=COCCO3)o2)cc1C | 31.6 µM (active)
14 | COc1ccccc1CN1CCN(C(=O)Cc2ccccc2)CC1 | 17.8 µM (active)
15 | COc1ccc(C2c3[nH]c4ccccc4c3C[C@H]3C(=O)N(CC(C)C)CC(=O)N23)c(OC)c1 (some centres undefined) | inactive
16 | COc1cc(NC(=O)C2=CC(c3ccc(C)cc3)=NS(=O)(=O)N2C)cc(OC)c1OC | inactive
17 | CO/N=C(\C(=O)N[C@@H]1C(=O)N2C(C(=O)O)=C(COC(C)=O)CS[C@H]12)c1csc(N)n1 (stereo in doubt) | inactive
18 | O=S(=O)(Nc1ccc2nc(-c3ccco3)[nH]c2c1)c1ccccc1 | 19.9 µM (active)
19 | COc1ccccc1/C=N/N1CCN(Cc2ccccc2Cl)CC1 | inactive
20 | Cc1ccc(S(=O)(=O)N(CCCN(C)C)Cc2ccc3c(c2)OCO3)cc1 | inactive
21 | O=C(O)c1c(NC(=O)N2CCCC2)sc2c1CCCC2 | inactive
22 | O=C(NC(c1ccccc1)c1ccccc1)N1CCN(CCO)CC1 | inactive
23 | CCN(CC(=O)NC(=O)NCc1ccccc1)Cc1nc2ccccc2c(=O)[nH]1 | 17.7 µM (active)
24 | COC(=O)N1CCC2(CCCN(Cc3ccccc3OC)C2)CC1 | inactive
25 | Cc1cc(=O)[nH]c(SCC(=O)Nc2ccc(Br)cc2)n1 | inactive
26 | COc1ccccc1CC(=O)Nc1ccc(S(=O)(=O)N2CCCC2)cc1 | inactive
27 | CNC(=S)N/N=C/c1ccc(N2CCOCC2)s1 | 12.6 µM (active)

Row | SMILES | Potency
28 | CCc1nnc(NC(=O)CSc2nnc(-c3ccncc3)n2Cc2ccccc2)s1 | inactive
29 | COC(=O)C1=CN(c2ccc(F)c(F)c2)C=C(C(=O)OC)C1c1ccc([N+](=O)[O-])cc1 | inactive
30 | COc1ccc(-c2ccc(C3C4C=CCCC4(C)C(=O)N3Cc3ccccc3)c(F)c2)cc1OC (centres undefined) | inactive
31 | COC(=O)CC1=NN(c2nc(C)cc(C)n2)C(=O)C1 | 5.61 µM (active)
32 | CCOCCOC(=O)C1=C(C)NC(=O)NC1c1ccc2c(c1)OCO2 (centres undefined) | inactive
33 | O=C(NC(=S)Nc1ccc(Cl)cc1Cl)C1CC1 | inactive
34 | Cc1cc(C)cc(NC(=O)C2CCN(c3nc(C)cc(C)n3)CC2)c1 | inactive
35 | CCc1ccc2c(c1)C(c1ccc([N+](=O)[O-])cc1)=NNC(c1ccccc1)=N2 | inactive
36 | CCOc1cccc(NC(=O)C2CCCN(S(=O)(=O)c3ccc(OC)cc3)C2)c1 (centres undefined) | inactive
37 | COc1ccc(CNCCc2c[nH]c3ccccc23)cc1OC | 17.8 µM (active)
38 | COCCNC(=S)Nc1cc(S(=O)(=O)N2CCOCC2)ccc1N1CCCCC1 | 2.81 µM (active)
39 | CCCCC(=O)N/N=C/c1c(O)n(-c2ccccc2)c(=O)[nH]c1=O | 8.89 µM (active)
40 | Cc1cnc(NC(=O)CSc2nnc(-c3ccccc3)n2Cc2ccccc2)s1 | inactive
41 | Cc1cccc(-n2c(O)c(C=Nc3ccccc3N)c(=O)[nH]c2=O)c1 | inactive
42 | Cc1cc(F)ccc1NC(=S)NCCc1ccccc1 | inactive
43 | O=c1[nH]c(=O)n(-c2ccccc2)c(O)c1C=NC12CN3CN(CN(C3)C1)C2 | inactive
44 | CC(CN1CCOCC1)OC(=O)c1ccc(C(C)(C)C)cc1 (centres undefined) | inactive
45 | O=C(Nc1ccc(O)cc1)c1ccc(NC(=O)c2ccco2)cc1 | inactive
46 | Cc1cccc(N(Cc2ccccc2)C(=O)c2ccccc2F)c1 | inactive
47 | Cc1ccc(CC2CC(=O)N(c3nc(C)cc(C)n3)C2=O)cc1 (centres undefined) | inactive
48 | COc1ccccc1CN1CC2(CCN(S(=O)(=O)c3ccccc3)CC2)C1 | inactive
49 | O=C(c1ccccc1)N1CCN(C(=O)c2cc3nc(-c4ccccc4)cc(C(F)(F)F)n3n2)CC1 | inactive
50 | Cc1nc(N2CCOCC2)sc1C(=O)NN | 12.6 µM (active)
51 | CS(=O)(=O)N1CCN(C(=O)Cc2ccccc2)CC1 | inactive
52 | O=C(Nc1cccc(Cl)c1)c1cc(S(=O)(=O)N2CCCCC2)c[nH]1 | inactive
53 | COc1cc(C(=S)N2CCOCC2)cc(OC)c1OC(=O)c1ccc([N+](=O)[O-])cc1[N+](=O)[O-] | inactive
54 | Cc1ccc(OCCCCc2c(C)n[nH]c2C)cc1 | 20 µM (active)
